MCL1-BIM inh – inhibitors of MCL1 binding to BIM-BH3, primary screen, biochemical, fluorescence polarization. GST-MCL1 / FITC-Bim-BH3 fluorescence polarization. inhibition, % at 10.9 µM. hit rate 0.68% among 320,000. AID 2057, 2009. Induced myeloid leukemia cell differentiation protein Mcl-1 (Homo sapiens), Q07820;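 active = inhibition above the mean inhibition of all tested compounds plus 3 SD, set per campaign, cut at about 40% in these data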;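 note: higher means more loss of mP so more displacement of Bim peptide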
Target sequence (Q07820 whole entry, looked up): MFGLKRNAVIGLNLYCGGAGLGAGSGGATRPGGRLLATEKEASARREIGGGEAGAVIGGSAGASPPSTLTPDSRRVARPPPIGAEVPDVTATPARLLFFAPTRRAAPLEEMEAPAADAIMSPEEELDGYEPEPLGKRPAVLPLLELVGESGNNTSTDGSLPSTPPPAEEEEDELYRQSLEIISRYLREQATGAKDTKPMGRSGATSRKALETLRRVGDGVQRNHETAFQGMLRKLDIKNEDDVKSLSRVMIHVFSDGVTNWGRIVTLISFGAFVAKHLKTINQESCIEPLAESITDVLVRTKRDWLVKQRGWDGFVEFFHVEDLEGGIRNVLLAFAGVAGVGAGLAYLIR
GLD-1 TGE inh – GLD-1/TGE RNA complex disruptors, primary screen, biochemical, fluorescence polarization; Female germline-specific tumor suppressor gld-1 (Caenorhabditis elegans), Q17339; hit rate 0.44% among 320,000; purified GLD-1 + fluorescein TGE RNA; inhibition, % at 5.96 µM;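 active = percent inhibition above a per-plate cutoff, the plate mean of test compounds plus 3 SD, cut at about 30% in these data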
Mcl1-Bid inh – Mcl-1/Bid binding inhibitors, primary screen, biochemical, TR-FRET, 1536-well | hit rate 0.97% among 220,000 | TR-FRET Mcl-1/Bid-Dy647 peptide binding | inhibition, % at 21.7 µM | AID 1021, 2008;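 active = compounds that cut the binding signal by more than half at the single screening dose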;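 note: His-tagged Mcl-1 with europium anti-His antibody binding Bid BH3 peptide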
Mcl1-Noxa inh – Mcl-1/Noxa binding inhibitors, primary screen, biochemical, TR-FRET, 1536-well. Induced myeloid leukemia cell differentiation protein Mcl-1 (Homo sapiens), Q07820. TR-FRET Mcl-1/Noxa peptide binding, 2 h. inhibition, % at 21.7 µM. hit rate 1.5% among 220,000. AID 1022, 2008;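 active = compounds that cut the protein-peptide binding signal by more than 50% relative to plate controls in a single-dose test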;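 note: His-tagged Mcl-1 with rhodamine Noxa BH3 peptide and terbium anti-His antibody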
BCLXL inh – inhibitors of human Bcl-xL, primary screen, biochemical, fluorescence polarization, HTS; Bcl-2-like protein 1 (Homo sapiens), Q07817; GST-Bcl-xL / FITC-Bim BH3 peptide fluorescence polarization; hit rate 0.7% among 320,000; inhibition, % at 10.9 µM;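 active = inhibition above the mean of all tested compounds plus 3 SD, cutoff set per campaign, cut at about 30% in these data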;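 note: inhibitors lower millipolarization by displacing the labeled peptide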
Target sequence (Q07817 whole entry, looked up): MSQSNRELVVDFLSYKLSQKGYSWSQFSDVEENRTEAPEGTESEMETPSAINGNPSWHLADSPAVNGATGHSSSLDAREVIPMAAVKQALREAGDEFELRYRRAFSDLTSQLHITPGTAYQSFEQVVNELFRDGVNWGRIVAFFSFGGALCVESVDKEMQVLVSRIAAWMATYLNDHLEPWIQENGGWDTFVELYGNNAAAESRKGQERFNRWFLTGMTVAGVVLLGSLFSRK
Bim-Mcl-1 – inhibitors of Bim peptide binding to Mcl-1, primary screen, biochemical, bead-based flow cytometry, multiplex; Induced myeloid leukemia cell differentiation protein Mcl-1 (Homo sapiens), Q07820; Bim peptide-Mcl-1 binding; inhibition, % at 10 µM; hit rate 0.1% among 190,000; AID 1009, 2008; in the data active = inhibition above about 40%
Numbers stand for hits; - = inactive; . = not tested or not shown. Compounds with a hit are over-represented: about 2.3% of the library has one in this group of screens.

SMILES	MCL1-BIM inh	GLD-1 TGE inh	Mcl1-Bid inh	Mcl1-Noxa inh	BCLXL inh	Bim-Mcl-1
CSc1ncc(/C=C2/C(=O)NC(=O)N(c3ccc(C(C)C)cc3)C2=O)cn1	-	-	-	-	-	-
CCOc1cc(C=C2C(=O)NC(=O)NC2=O)ccc1OS(=O)(=O)c1ccccc1	-	-	-	60	-	-
CC(C)(C)c1ccc(CSc2cnn(C(C)(C)C)c(=O)c2Cl)cc1	-	-	.	.	-	.
C/C(=N\N=C(N)N)c1ccccc1	-	-	-	-	-	.
C=CCN1C(=O)/C(=C/c2ccc(Br)s2)C(=O)NC1=S	-	-	.	.	-	.
CC1=Nc2ccccc2/C1=C/c1c(O)[nH]c(=O)[nH]c1=O	-	-	.	.	-	.
CC1Oc2cc3c(-c4c(O)cc(O)c5c(O)c6c(cc45)OC(C)C(C)C6=O)c(O)cc(O)c3c(O)c2C(=O)C1C (centres undefined)	-	-	-	103	-	.
CCOc1ccc(N2C(=O)/C(=C/c3ccc(C)o3)C(=O)NC2=S)cc1	-	-	.	.	-	.
O=c1[nH]c(O)c(/C=C2/C=CC(c3cc(Cl)ccc3Cl)=N2)c(=O)[nH]1	-	-	67	-	-	.
CC(C)C(C)(NC(=O)c1cccn(Cc2ccc3c(c2)OC(F)(F)O3)c1=O)C(N)=O (centres undefined)	-	-	-	-	-	-
COC(=O)C1=C(c2ccc(Cl)c(C(F)(F)F)c2)C[C@@H]2CC[C@H]1N2C	-	-	.	.	-	.
OCC12CO[C@@H]3c4ccccc4[C@H](OC1)N32 (some centres undefined)	-	-	-	.	-	-
CCN1C(=O)/C(=C/c2ccc3c(c2)CCN3CCCCl)C(=O)NC1=S	-	-	-	81	-	-
Cc1ccccc1-n1c(-c2ccco2)nc2ccccc2c1=O	-	-	-	-	-	.
CCC1(C(=O)c2ccc(C)cc2)C2c3ccccc3OC(=O)C21C(=O)O (centres undefined)	-	-	-	-	-	.
Cc1ccc(N2C(=O)/C(=C/c3ccc(CN(CCC#N)S(C)(=O)=O)o3)C(=O)NC2=S)cc1C	-	-	-	66	-	-
O=C1CCCC2=C1C(c1cccnc1)Nc1ccccc1N2 (centres undefined)	-	-	-	-	-	-
O=C(O)CP(=O)(O)c1ccc(Cl)cc1	-	-	-	-	-	-
CC(C)c1ccc(N2C(=O)NC(=O)/C(=C/c3cnc(-c4ccccc4)nc3)C2=O)cc1	-	-	-	61	-	-
Cn1c(=O)c2nncnc2n(C)c1=O	-	-	-	-	-	-
c1ccc(-c2[nH]c[n+](CC3CO3)c2-c2ccccc2)cc1 (centres undefined)	-	-	-	-	-	-
CN1C(=O)CN=C(c2ccccc2)c2cc([N+](=O)[O-])ccc21	.	.	-	-	.	-
COc1ccccc1N1CCN(Cc2cccc(Br)c2)CC1	-	-	.	.	-	.
NP(=O)(OCCCc1ccccc1)Oc1ccccc1 (centres undefined)	-	-	.	.	-	.
O=C1NC(=S)N(c2ccc(F)cc2)C(=O)/C1=C\c1ccoc1	.	.	-	79	.	-
SMILES	MCL1-BIM inh	GLD-1 TGE inh	Mcl1-Bid inh	Mcl1-Noxa inh	BCLXL inh	Bim-Mcl-1
Cc1ccc(-n2nc(C)cc2NC(=O)COc2cc(C)cc3oc(=O)c4c(c23)CCC4)cc1	-	-	-	106	-	-
CC(Cc1ccccc1)NCC(=O)Nc1cc(N(C)C)nc2ccccc12 (centres undefined)	-	-	72	-	-	.
CCOP(=O)(OCC)C(O)c1ccc(N(C)C)cc1 (centres undefined)	-	-	58	-	-	.
Cc1ccc(-c2nc(CS(=O)CC(=O)N3CCC4(CC3)OCCO4)c(C)o2)cc1 (centres undefined)	-	-	85	-	-	-
Cc1cccc(N2C(=O)/C(=C/c3ccc(CN(CCC#N)S(C)(=O)=O)o3)C(=O)NC2=S)c1	-	-	-	53	-	-
Cc1ccccc1-n1c(-c2ccc([N+](=O)[O-])cc2)nc2ccccc2c1=O	-	-	-	-	-	-
CN1CCCCC1c1ccc(-c2cccnc2)nc1 (centres undefined)	-	-	70	-	-	-
COP(=O)(CC(=O)O)c1ccccc1 (centres undefined)	-	-	-	-	-	95
Oc1ccc2c3c1O[C@H]1c4[nH]c5ccccc5c4C[C@@]4(O)C(C2)N(CC2CC2)CC[C@]314	66	-	-	-	-	-
CCN1C(=O)/C(=C\c2ccc([N+](=O)[O-])s2)C(=O)NC1=S	.	.	-	94	.	-
Cc1cc(/C=C2\C(=O)NC(=O)N(Cc3ccco3)C2=O)c(C)n1-c1ccc(O)cc1	-	-	-	-	-	-
O=C(NC1CN2CCC1CC2)c1cc(Cl)c([N+](=O)[O-])c2nc[nH]c12 (centres undefined)	-	-	-	-	-	-
O=C1NC(=O)N(Cc2ccccc2)C(=O)/C1=C/c1cnc(-c2ccccc2)nc1	-	-	-	51	-	-
c1cncc(C2Nc3cccc4cccc(c34)N2)c1	-	-	-	79	-	.
C[C@]12CC[C@@H]3c4ccc(O)c(O)c4CC[C@H]3[C@@H]1CC[C@@H]2O	-	-	-	64	-	-
O=C1NC(=S)N(C2CC2)C(=O)/C1=C/c1ccc2c(c1)CCN2CCCCl	-	-	88	109	-	-
COc1cc(C=C2C(=O)NC(=O)NC2=O)ccc1OS(=O)(=O)c1ccccc1[N+](=O)[O-]	-	-	.	.	-	.
CCOC(=O)C(C)(CC)NC(=O)CSP(=S)(OCC)OCC (centres undefined)	-	-	-	-	-	-
Cc1ccc(-c2ccc(=O)n(CC(=O)N3CCC4(CC3)OCCO4)n2)cc1	-	-	-	-	-	-
CC(=NCCCn1ccnc1)c1c(O)n(C2CCCCC2)c(=O)[nH]c1=O	-	-	-	-	-	.
CN(C=O)CP(=O)(O)CN(C)C=O	-	-	60	-	-	-
Oc1ccc2c3c1O[C@H]1c4[nH]c5ccccc5c4C[C@@]4(O)[C@@H](C2)N(CC2CC2)CC[C@]314	-	-	.	.	-	.
Cc1cc(N2CCCCC2)ccc1C=C1C(=O)N(C)C(=S)N(C)C1=O	-	-	-	68	-	-
CC(C)(C)N1C(=O)NC(=O)/C(=C\c2ccc3c(c2)CCN3CCCCl)C1=O	-	-	-	-	-	.
N#CC(C#N)=NNc1ccc(S(N)(=O)=O)cc1	-	-	-	88	-	.
